Assay results as given in PubChem BioAssay (NCI).
Several values for one entry are separate records, joined by “and”; a condition that tells them apart may be missing. Equal values may be shown once. Compounds without any hit were thinned out: in the full panel of roughly 79,000, 15% have a hit. Activity calls are given as the source filed them. No stated cut-off is given here; in the data, active means growth inhibition above about 70%; inactive means the rest.

Assay: NCI Yeast Anticancer Drug Screen. Data for the sgs1 mgt1 strain (AID 161);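 further: 0% = growth of cultures given vehicle only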
Conditions: S. cerevisiae sgs1 mgt1 strain, active compounds read high; at 50.0 µM unless noted
Procedure: Growth inhibition of yeast strains with defined genetic alterations is measured as a screen for potential anti-cancer activity. Selected strains with alterations in DNA damage repair or cell cycle control were exposed to compounds and growth inhibition was measured relative to vehicle treated controls. The strain used in this assay is sgs1 mgt1

| SMILES | growth inhibition |
| --- | --- |
| O=C1CCC(c2nc3ccccc3[nH]2)N1Cc1ccccc1 (stereo not given) | 18.1% (inactive) |
| CCOC(=O)O/C(C)=C\c1ccc(Cl)cc1 | -12.4% (inactive) |
| Cc1cc2nc3c4ccccc4scc-3c2cc1C | 99.3% (active) |
| O=C(OCc1ccccc1CN1CCCCC1)c1cccc(Cl)c1 | -6.3% (inactive) |
| COc1c(Cl)cc(C(c2cc(Cl)c(OC)c(Cl)c2)C(Cl)(Cl)Cl)cc1Cl | -13% (inactive) |
| CC1=C(CCC(=O)O)C(=O)C(CCC(=O)O)C(C)(C)C1 (stereo not given) | 13.2% (inactive) |
| Cc1cc(C)c(CC(C)C)c(C)c1 | 17.4% (inactive) |
| CCCCCCn1ncc2c(N)ncnc21 | -1.3% (inactive) |
| OC1(C2NCCc3ccccc32)CCN(CCc2ccccc2)CC1 (stereo not given) | 25.5% (inactive) |
| CC(=O)Oc1c(C)c2c(c3ncccc13)OC(C)C2 (stereo not given) | 32.4% (inactive) |
| CCC(=O)c1cccc2cccc(C(c3ccccc3)c3ccccc3)c12 | 6.35% (inactive) |
| CN(C)/C(N)=N\c1nc(O)cc(=O)[nH]1 | -0.05% (inactive) |
| COc1ccc(Cl)cc1N | -12.7% (inactive) and -2.8% (inactive) |
| CCc1cccc(C(C)C)c1NC(=O)C(=O)Nn1c(=S)[nH]c2ccccc2c1=O | -10.2% (inactive) |
| OC(c1ccccc1)c1ccc(C(O)c2ccccc2)cc1 (stereo not given) | -8.85% (inactive) |
| CCCCOC(c1ccccc1)c1ccccc1 | -11.8% (inactive) |
| O=C(O)CCC(=O)c1ccc(F)cc1 | -13.6% (inactive) |
| O=C1NCC2(CCN(CCCC3(c4ccc(F)cc4)OCCO3)CC2)N1c1ccccc1 | -1.55% (inactive) |
| CCOC(=O)c1nc2ccccc2nc1NCc1cc(OC)c(OC)c(OC)c1 | -10.8% (inactive) |
| CC1=CSC2=NCCCCN12 | 13.3% (inactive) |

| SMILES | growth inhibition |
| --- | --- |
| NCCNCCNCCN | 3.1% (inactive) |
| C1=C(Nc2ccccc2)C(=Nc2ccccc2)C=C(Nc2ccccc2)C1=Nc1ccccc1 | -3.1% (inactive) |
| O=C(CC(=O)Nc1ccccc1Cl)NNC(c1cc(N=Nc2ccc(Br)cc2)ccc1O)P(O)O (stereo not given) | 16.6% (inactive) |
| CC(=O)NC1C(OCc2ccccc2)OC(CO)C(O)C1OC(C)C(=O)N[C@@H](C)C(=O)N[C@H](CCC(=O)OCCNc1c2ccccc2nc2cccc([N+](=O)[O-])c12)C(N)=O (stereo not given in full) | 90.4% (active) |
| CS(=O)(=O)CS(C)(=O)=O | 8.2% (inactive) |
| C[C@]12C=CC(=O)C=C1CC[C@@H]1[C@@H]2C(=O)C[C@@]2(C)[C@H]1CC[C@]2(O)C(=O)COC(=O)CSc1c2ccccc2nc2ccccc12 | 8.15% (inactive) |
| CCC(=O)OCC(CC(=O)NCCc1ccccc1)=NCCc1ccccc1 | 16.6% (inactive) |
| COc1ccc(C(=O)CCC(=O)O)c(O)c1 | -12.6% (inactive) |
| CSc1nc2c(nc(N)n2C2OCC(O)C(O)C2O)c(=O)n1C (stereo not given) | 22.6% (inactive) |
| C=C(C)C1CC[C@@](C)(O)[C@H](C#N)C1 (stereo not given in full) | -22.8% (inactive) |
| Cc1cc(=O)n2nc(CSc3nnc(N)s3)sc2n1 | 7.35% (inactive) |
| COC(=O)c1ccccc1NC(=O)c1c(-c2ccccc2Cl)noc1C | 88.6% (active) |
| CC1C=NNC1=O (stereo not given) | 23.5% (inactive) |
| C[C@]12CCC(=O)C=C1CC[C@@H]1[C@@H]2C(=O)C[C@]2(C)/C(=C\C(=O)O)CC[C@@H]12 | 5.7% (inactive) |
| C=C1C(=O)C23[C@H](O)C1CC[C@H]2[C@]12COC3(O)[C@@H](O)[C@@H]1C(C)(C)CC[C@@H]2O | 19.8% (inactive) |
| CC/C=C/C(CC)(C(=O)OCC)C(=O)OCC | -6.7% (inactive) |
| O=c1[nH]c2ccc(O)cc2o1 | 27.6% (inactive) |
| O=C(NC(CSC(c1ccccc1)(c1ccccc1)c1ccccc1)C(=O)O)OC(c1ccccc1)c1ccccc1 (stereo not given) | 96.5% (active) |
| CC1(C)N=C(Oc2cc(Cl)cc(Cl)c2)NC(=S)N1 | 24% (inactive) |
| COc1cccc2cc3c(cc12)C(=O)C(C)=C(C)C3=O | -3.45% (inactive) |
